This passage reports growth results from PubChem BioAssay (NCI).

Structures are written as SMILES. About 83,000 compounds went through this panel and 20% of them were active in at least one assay; those are over-represented in the sample as a whole.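 Interpretation: 100, growth as untreated; towards 0, rising growth inhibition; 0, no net growth; 0 to -100, cell death. Compounds scoring below 10 were considered active.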 A number with no mark means an inactive call. The source made the active and inactive calls.

Test systems include HCT-15 colon; HT29 colon; SNB-75 CNS; SNB-19 CNS; PC-3 prostate; SK-MEL-5 melanoma; UACC-62 melanoma; LOX IMVI melanoma; SK-MEL-28 melanoma; SK-MEL-2 melanoma; SN12C renal; UO-31 renal; TK-10 renal; ACHN renal; CAKI-1 renal; A498 renal; MOLT-4 leukemia; EKVX NSCLC; CCRF-CEM leukemia.
Common to all, as to experiment: NCI-60 one-dose screen, 48 h (100 = growth as untreated, 0 = no growth, -100 = all killed)
What all share (conditions): 10 µM unless noted

For `Cc1ccc(-c2c3c(N)c4c(nc3nc3c2c(C)nn3-c2ccccc2)CCC4)cc1`, the growth in the assay with HCT-15 colon is 15%; in the assay with HT29 colon, 3.96% (active); in the assay with SNB-75 CNS, 105%; with SNB-19 CNS, 99.4%; with PC-3 prostate it was 91.1%; with SK-MEL-5 melanoma, 90.4%. The growth with UACC-62 melanoma was 99.8%; with LOX IMVI melanoma, -31% (active); with SK-MEL-28 melanoma, 70.2%; with SK-MEL-2 melanoma, 88.6%; in the assay with SN12C renal it was 94.1%; with UO-31 renal, 50.5%. Besides, the growth is 100% in the assay with TK-10 renal; 12% in the assay on ACHN renal; 99.2% in the assay with CAKI-1 renal; 107% in the assay with A498 renal; 60.9% in the assay on MOLT-4 leukemia.

On to `CSc1nc2nc3c(nc2c(=O)n1C)C(=O)c1ccccc1C3=O`, for which the growth in the assay on HCT-15 colon is -72.1% (active); with HT29 colon it was -21.1% (active); in the assay with SNB-75 CNS it was -98.3% (active); with SNB-19 CNS, -66.2% (active); in the assay on PC-3 prostate, -6.56% (active); with SK-MEL-5 melanoma it was -96.4% (active). For the same compound, the growth is -68.2% (active) with UACC-62 melanoma; -70.9% (active) in the assay with LOX IMVI melanoma; -60.7% (active) in the assay with SK-MEL-28 melanoma; -64.9% (active) in the assay on SK-MEL-2 melanoma; -76.7% (active) with SN12C renal; -86.1% (active) in the assay with UO-31 renal. The growth in the assay with TK-10 renal was -79.1% (active); in the assay on ACHN renal, -95% (active); in the assay with CAKI-1 renal it was -35.3% (active); in the assay on A498 renal it was -75.3% (active); with MOLT-4 leukemia, -11.9% (active).

For `CCSc1nc(-c2ccco2)n2nc(-c3ccco3)cc2n1`, the growth in the assay on HCT-15 colon is 78.1%; in the assay with HT29 colon it was 99.4%; in the assay on SNB-75 CNS, 83.2%; in the assay with SNB-19 CNS, 113%; in the assay with PC-3 prostate it was 95.7%; in the assay on SK-MEL-5 melanoma, 78.3%. Also, the growth in the assay with UACC-62 melanoma is 89.8%; with LOX IMVI melanoma, 88.3%; in the assay with SK-MEL-28 melanoma, 120%; in the assay on SK-MEL-2 melanoma, 129%; with EKVX NSCLC, 76.1%; in the assay on SN12C renal, 95.8%. The growth in the assay on UO-31 renal is 72.4%; in the assay on ACHN renal, 88.8%; in the assay with CAKI-1 renal it was 84.3%; with A498 renal, 91.7%; in the assay on CCRF-CEM leukemia, 86.7%; in the assay on MOLT-4 leukemia, 118%.

Regarding `COc1ccc2[nH]c(=O)c(CNc3ccc(Nc4nccc(-c5ccc(Cl)cc5)n4)cc3)cc2c1`, the growth in the assay with HCT-15 colon was 74.3%; in the assay with HT29 colon, 76%; in the assay with SNB-75 CNS it was 106%; in the assay with SNB-19 CNS, 95.4%; in the assay with PC-3 prostate, 71.4%; in the assay on SK-MEL-5 melanoma, 95.6%. Besides, the growth in the assay with UACC-62 melanoma was 96.7%; with LOX IMVI melanoma it was 97.1%; in the assay with SK-MEL-28 melanoma it was 112%; in the assay with SK-MEL-2 melanoma, 87%; with EKVX NSCLC it was 94%; in the assay on SN12C renal it was 87.1%. Moreover, the growth in the assay with UO-31 renal was 64%; with TK-10 renal it was 102%; with ACHN renal, 90.1%; in the assay with CAKI-1 renal, 97.6%; with CCRF-CEM leukemia, 75.7%; in the assay on MOLT-4 leukemia, 48.4%.

For `Nc1nc(SCc2cccnc2)c2ncn(C3OC(CO)C(O)C3O)c2n1` (stereo not given), the growth is 102% in the assay with HCT-15 colon; 106% in the assay with HT29 colon; 101% in the assay on SNB-75 CNS; 98.7% in the assay with SNB-19 CNS; 89.4% with PC-3 prostate; 99.5% in the assay with SK-MEL-5 melanoma. For the same compound, the growth is 84.8% with UACC-62 melanoma; 102% with LOX IMVI melanoma; 111% with SK-MEL-28 melanoma; 109% with SK-MEL-2 melanoma; 101% in the assay with EKVX NSCLC; 89.2% in the assay with SN12C renal. The growth in the assay on UO-31 renal was 72.7%; in the assay with TK-10 renal, 99.5%; in the assay with ACHN renal, 92.2%; in the assay on CAKI-1 renal, 98.6%; in the assay on CCRF-CEM leukemia, 115%; in the assay on MOLT-4 leukemia, 111%.

`COc1ccc(OC)c2c1CCC1(C2)NC(=O)NC1=O` (stereo not given): the growth in the assay with HCT-15 colon was 93.6%; in the assay on HT29 colon, 104%; in the assay with SNB-75 CNS, 86.2%; in the assay on SNB-19 CNS, 98.8%; with PC-3 prostate, 94.8%; with SK-MEL-5 melanoma it was 101%. The growth with UACC-62 melanoma was 103%; in the assay on LOX IMVI melanoma, 100%; in the assay with SK-MEL-28 melanoma it was 106%; with SK-MEL-2 melanoma, 118%; in the assay on SN12C renal it was 97.3%; with UO-31 renal, 82.3%. Moreover, the growth in the assay with TK-10 renal was 114%; in the assay with ACHN renal it was 103%; with CAKI-1 renal it was 91.3%; in the assay with A498 renal, 104%; with MOLT-4 leukemia it was 104%.

`C=CCN(/C=C/CN(CC=C)CC=C)CC=C`: the growth in the assay on HCT-15 colon is 100%; in the assay with HT29 colon it was 100%; in the assay on SNB-75 CNS it was 85.8%; in the assay on SNB-19 CNS it was 97.8%; with PC-3 prostate, 89.4%; with SK-MEL-5 melanoma it was 109%. The growth in the assay with UACC-62 melanoma is 101%; in the assay on LOX IMVI melanoma, 103%; with SK-MEL-28 melanoma it was 98.5%; in the assay on SK-MEL-2 melanoma it was 115%; with SN12C renal, 104%; in the assay with UO-31 renal, 90.1%. The growth with TK-10 renal was 96.9%; in the assay on ACHN renal it was 93.2%; with CAKI-1 renal, 69.7%; in the assay with A498 renal, 91.8%; in the assay with MOLT-4 leukemia, 96.4%.

For `O=C(COc1cccc(/C=C2\Cc3ccccc3C2=O)c1)c1ccc(Cl)cc1`, the growth in the assay on HCT-15 colon was 160%; with HT29 colon it was 69.6%; in the assay on SNB-75 CNS it was 101%; in the assay on SNB-19 CNS it was 96.5%; with PC-3 prostate, 90.3%; in the assay on SK-MEL-5 melanoma, 89.4%. In addition, the growth was 128% in the assay on LOX IMVI melanoma; 104% in the assay with SK-MEL-28 melanoma; 72.8% in the assay on SK-MEL-2 melanoma; 88.2% in the assay on EKVX NSCLC; 95% in the assay on SN12C renal; 18.5% in the assay with UO-31 renal. The growth in the assay with TK-10 renal is 163%; in the assay with ACHN renal, 154%; with CAKI-1 renal, 104%; in the assay on A498 renal, 90.1%; in the assay with CCRF-CEM leukemia, 89.8%; in the assay with MOLT-4 leukemia, 107%.
